Measured values from publication PMC5700166.

target: T1, GST-Nv-NF-kB (Ser allele) (Nematostella vectensis, UniProt A7UNT2 2-411); assay: protein-binding microarray (PBM); PBM: ~300 nM protein, 6 mM HEPES pH 7.8, 80 mM KCl, 0.5 mM EDTA, 0.5 mM EGTA, 6% glycerol, 35 ng/ul poly-dIdC, 1% milk, 1 h, room temperature; Ap Aiptasia and Nv Nematostella (sea anemones) / Co Capsaspora / Aq Amphimedon (sponge) / Dm Drosophila / Hu human; RHD is the Rel homology domain; high values mean tight binding; settings: dsDNA, one strand shown
T1 sequence: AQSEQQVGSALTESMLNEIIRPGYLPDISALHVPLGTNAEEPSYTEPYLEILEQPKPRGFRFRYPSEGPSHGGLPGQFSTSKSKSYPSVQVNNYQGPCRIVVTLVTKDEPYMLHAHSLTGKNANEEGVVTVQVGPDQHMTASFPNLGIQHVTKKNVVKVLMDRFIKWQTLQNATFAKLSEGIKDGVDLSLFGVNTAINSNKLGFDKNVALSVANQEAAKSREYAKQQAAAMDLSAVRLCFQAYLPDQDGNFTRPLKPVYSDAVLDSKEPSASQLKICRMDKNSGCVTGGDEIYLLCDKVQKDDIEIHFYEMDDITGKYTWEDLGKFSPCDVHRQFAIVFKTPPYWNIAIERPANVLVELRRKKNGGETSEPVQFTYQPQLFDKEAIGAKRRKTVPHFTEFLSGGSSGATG

| Sequence | binding signal [z-score] |
| --- | --- |
| CCGATTAACATCAGAACATCCCCTGATGTTAATCGGGTCTTGATTCGCTTGACGCTGCTG | 6.48 |
| CCGATTAACATCACGCGTCTACCTGATGTTAATCGGGTCTTGATTCGCTTGACGCTGCTG | 1.34 |
| CCGATTAACATCAGGGGGAGTCATGATGTTAATCGGGTCTTGATTCGCTTGACGCTGCTG | 5.02 |
| CCGATTAACATCAAAAGCCCCCATGATGTTAATCGGGTCTTGATTCGCTTGACGCTGCTG | 5.01 |
| CCGATTAACATCAGAAGTCCCCCTGATGTTAATCGGGTCTTGATTCGCTTGACGCTGCTG | 6.47 |
| CCGATTAACATCAGGGGTTTTACTGATGTTAATCGGGTCTTGATTCGCTTGACGCTGCTG | 4.36 |
| CCGATTAACATCAGGGGGGAGAATGATGTTAATCGGGTCTTGATTCGCTTGACGCTGCTG | 6.04 |
| CCGATTAACATCAGACATGGGAATGATGTTAATCGGGTCTTGATTCGCTTGACGCTGCTG | 1.34 |
| CCGATTAACATCAGGGGACTTCATGATGTTAATCGGGTCTTGATTCGCTTGACGCTGCTG | 6.12 |
| CCGATTAACATCAATCCCCCCCCTGATGTTAATCGGGTCTTGATTCGCTTGACGCTGCTG | 6.45 |
| CCGATTAACATCAGGGGGGGGAATGATGTTAATCGGGTCTTGATTCGCTTGACGCTGCTG | 6.53 |
| CCGATTAACATCAAAAATGCCCCTGATGTTAATCGGGTCTTGATTCGCTTGACGCTGCTG | 6.13 |
| CCGATTAACATCAGGGCATGCCCTGATGTTAATCGGGTCTTGATTCGCTTGACGCTGCTG | 1.33 |
| CCGATTAACATCAGAAAATCACCTGATGTTAATCGGGTCTTGATTCGCTTGACGCTGCTG | 4.87 |
